# Compounds with a hit are over-represented: about 19% of the library has one in this group of screens.
# HT1080-NT tox = kills 2HG-producing HT-1080-NT fibrosarcoma cells | AID 686970 | Potency, µM (doses to about 46.1 µM), usual class: cytotoxic | hit rate 1.6% among 360,000 | HT-1080-NT fibrosarcoma viability, CellTiter-Glo ATP luminescence, 48 h;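 note: NT is the 2HG producing partner of a matched IDH1 knockdown line; nearly all actives have a fitted effect of over 55% in size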
#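 A 48-hour cytotoxicity screen used HT-1080-NT cells plated 2 hours before compound delivery. ATP-based CellTiter-Glo luminescence measured viability, normalized to DMSO and no-cell controls.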
# DT40 TDP1 no CPT = qHTS for Inhibitors of human tyrosyl-DNA phosphodiesterase 1 (TDP1): qHTS in cells in absence of CPT; DT40 Tdp1-/- hTDP1 cells, no CPT, ATP luminescence, 48 h; Potency, µM (doses to about 46.2 µM), most hits filed as inhibitors; hit rate 15% among 420,000; note: nearly all actives have a fitted effect of over 55% in size
#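 Camptothecin absent (DMSO only). Human TDP1-complemented DT40 knockout cells, 400 cells/well, 37 °C for minimum 48 hr; ATP measured via CellTiter-Glo, 30 min dark incubation, luminescence.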
# HT1080 IDH1KD tx = toxicity to HT-1080 IDH1 knockdown cells (counter line); AID 686971; hit rate 2% among 360,000; HT-1080 IDH1 knockdown viability, ATP luminescence, 48 h; Potency, µM (series often up to 46.1 µM), most hits filed as cytotoxic
#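 Viability of IDH1-knockdown HT-1080 fibrosarcoma cells was assessed by CellTiter-Glo after 48 h at 37 °C with titrated compound; concentration-effect curves were classified by fit quality and response size.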
# TDP1 cell CPT = DT40-hTDP1 cell growth loss with CPT; chicken DT40 Tdp1-/-;hTDP1 cells + 20 nM CPT, ATP luminescence, 48 h; Potency, µM (series often up to 46.2 µM), hits mostly inhibitors; hit rate 12% among 420,000; note: nearly all actives have a fitted effect of over 55% in size
#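 Chicken DT40 Tdp1-/- cells complemented with human TDP1, 400 cells/well, exposed to compounds plus 20 nM camptothecin for at least 48 h at 37 C; viability read as ATP content by CellTiter-Glo luminescence.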
# IL1B secr inh = blocks inflammasome-driven IL-1 beta release; THP-1 LPS/ATP IL-1B secretion, AlphaLISA, 16 h; stronger effect = lower value; activity change, % at 57.5 µM; hit rate 4.7% among 360,000; in the data active = activity change below about -50%; inconclusive = mostly about -30% to -49%
#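 Secreted IL-1B measured by AlphaLISA bead assay after 16 h compound exposure of THP-1 cells; compounds (final up to 57.5 uM) added 1 h before LPS (250 ng/mL) and ATP (1.25 mM) stimulation; lower signal means less secretion.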
# A number is an active result; - = inactive; ? = inconclusive; . = no result shown; [ ] = remark or other dose. Unless noted, calls come from the whole dose curve; as a rule, active = well fitted curve in the direction sought with a large enough effect; inconclusive = small, poorly fitted or top-dose-only effect, or another doubt; inactive = no such curve, though single readings can be large; an effect the other way counts as inactive or inconclusive.
SMILES,HT1080-NT tox,DT40 TDP1 no CPT,HT1080 IDH1KD tx,TDP1 cell CPT,IL1B secr inh
C/[N+]([O-])=C/c1c(OCc2ccccc2)ccc2ccccc12,-,23µM,-,-,-
O=C(c1ccccc1)N1CCN(c2nc3ccc([N+](=O)[O-])cc3s2)CC1,-,5.2µM,-,6.5µM,-
Cc1ccc(C)c(N2CCN(C(=O)c3cnn(-c4ccccc4Cl)c3C3CCN(C(=O)OC(C)(C)C)CC3)CC2)c1,.,13µM,.,13µM,.
Cn1c(=O)oc2cc(S(=O)(=O)CCC(=O)N3CCN(c4ccccc4)CC3)ccc21,-,-,-,-,-
O=C(CCCOc1ccc(Cl)cc1Cl)N/N=C/c1ccc(Cl)cc1,?,23.1µM,?,?,?
CCc1cccc(CC)c1NC(=O)C1CCN(C(=O)c2ccco2)CC1,-,-,-,-,-
Cn1cc(-c2coc3c(C(=O)Nc4ccccc4)cccc23)cn1,-,?,-,?,-
Clc1ccc(/C=N/NC(=Nc2ccccc2)c2ccccn2)c(Cl)c1,-,29.1µM,-,?,-
Nc1nc(SCC(=O)Nc2ccccc2)nc2nc3c(cc12)CCCC3,?,13µM,?,-,-52
COc1cc(CCN2C(=O)c3cccc4cccc(c34)C2=O)c(S(=O)(=O)N2CCC(C)CC2)cc1OC,-,2.6µM,-,26µM,-
CN1C(=O)C2(c3ccccc31)N(c1cccc(F)c1)C(=O)CS2(=O)=O (centres undefined),.,-,.,-,.
COc1ccc(NC(=S)N2CCC3CC2c2c(Cl)cccc23)c(OC)c1 (centres undefined),-,?,-,?,-
COC(=O)CCC(=O)N(C)CC1CCCN(CCc2cccc(C(F)(F)F)c2)C1 (centres undefined),-,-,-,-,-
CN(CC(=O)Nc1cccc(F)c1)C(=O)C1CC(=O)N(Cc2ccco2)C1 (centres undefined),-,-,-,-,-
O=C(COC(=O)CCc1c[nH]c2ccccc12)Nc1ccccc1C(F)(F)F,-[9.24 µM],-,-,?,-
Cc1nn(CCC(=O)NNC(=S)Nc2ccccc2)c(C)c1Br,?,-,-,-,-
CC(C)NC(=O)c1ccccc1NC(=O)CCc1ccccc1,-,-,-,-,-
Cc1cc(=O)n2nc(-c3ccc(C(F)(F)F)cc3)sc2n1,?,-,-,-,-
CC1CCN(C(=O)CCNS(=O)(=O)c2ccccc2)CC1,-,-,-,-,-
O=C1/C(=C/c2ccc(C(=O)O)cc2)CCC/C1=C\c1ccc(C(=O)O)cc1,-,-,-,-,-
C[C@@H](C[C@H](N)C(=O)O)C(=O)O,.,-,.,-,.
CN(C)S(=O)(=O)c1ccc(C(=O)OCC(=O)c2csc(N3CCCCC3)n2)cc1,-,-,-,-,-
C(=N\c1nc2ccccc2n1Cc1ccccc1)/c1cccs1,-,?,-,?,-68
CCOC(=O)C1=C(C)NC(C)=C(C(=O)OCC)C1c1cccs1,-,23µM,-,?,-
CCc1ccc(-c2cc(C)no2)cc1S(=O)(=O)N1CCN(c2ccccn2)CC1,?,?,-,?,-
SMILES,HT1080-NT tox,DT40 TDP1 no CPT,HT1080 IDH1KD tx,TDP1 cell CPT,IL1B secr inh
COc1cc(NC(=O)CC2C(=O)N(c3ccccc3)C(=O)N2Cc2ccc(F)cc2)cc(OC)c1 (centres undefined),.,14.6µM,.,13µM,.
CC(C)c1ccc([C@@H]2O[C@H](C)CC3=C2C(=O)OC(C)(C)O3)cc1,-,?,-,-,-
N#Cc1ccc(NC(=O)c2cc(-c3cccc(Cl)c3)on2)cc1,.,-,.,-,.
Cc1cccc(CNC(=O)c2ccc3c(c2)c(C)c(C)n3Cc2ccccc2)c1,.,?,.,21µM,.
COC(=O)c1ccc(NC(=O)CC2C(=O)N(c3ccccc3)C(=O)N2C2CCCC2)cc1 (centres undefined),.,16.4µM,.,?,.
COc1ccc2c(c1OC)C(Cc1ccccc1)N1CCc3cc4c(cc3C1=C2)OCO4 (centres undefined),.,3.8µM,.,3µM,.
Cc1ccccc1CSc1nc2cccnc2n1Cc1ccc(C(=O)NCCc2cccs2)cc1,.,16.4µM,.,13µM,.
O=C(O)c1cccc(NS(=O)(=O)c2ccc(C3CCCCC3)cc2)c1,-,-,-,-,-
CC(C)(C)C(=O)/C=c1\s/c(=C\c2ccc(-c3ccc([N+](=O)[O-])cc3)o2)c(=O)n1CC(=O)NC(N)=O,-,23.1µM,-,?,-
Cc1ccc(-c2cc(C(=O)N/N=C/C=C/c3ccccc3)n[nH]2)s1,?,?,-,16µM,-
Cc1nn(-c2ccccc2)c(N2CCCC2)c1/C=N/n1cnc2scc(-c3ccccc3)c2c1=O,-,12.6µM,-,10µM,-
O=C(c1cccc(N2C(=O)C3CC=CCC3C2=O)c1)N1CCCc2ccccc21 (centres undefined),-,1.5µM,-,?,-
CCOc1ccccc1NC(=O)CSc1n[nH]c(=O)n1-c1ccccc1,-,?,-,?,-
COc1cccc(NC(=O)COC(=O)c2ccc(S(=O)(=O)NCc3ccco3)cc2)c1,-,-,-,-,-
CCOC(=O)[C@@H]1[C@H]2COc3ccccc3[C@@H]2N2C(=O)N(c3cccc(Cl)c3)C(=O)[C@]12C,-,-,-,?,-
COc1ccc(C(CNC(=O)C2CCN(S(=O)(=O)c3ccc(F)cc3)CC2)N(C)C)cc1 (centres undefined),-,-,-,-,-
O=C(CSc1nc2c([nH]c3ccccc32)c(=O)n1-c1ccc(F)cc1)NC1CCCCC1,.,?,.,15µM,.
Cc1ccc(S(=O)(=O)N2CCc3c2cc([N+](=O)[O-])cc3[N+](=O)[O-])cc1,-,-,-,?,?
CCCCn1c(N)c(N(CC(C)C)C(=O)c2oc3c(Cl)cccc3c2C)c(=O)[nH]c1=O,-,?,-,-,?
O=C1CC(c2ccccc2C(F)(F)F)c2c(c3ccccc3[nH]c2=O)O1 (centres undefined),.,-,.,-,.
CC1=C(C(=O)OC(C)C)C(c2ccc3c(c2)OCO3)NC(=O)N1 (centres undefined),-,-,-,-,-
